Measurements from PubChem BioAssay (NCI).
This is part of a sample that, as a whole, favours compounds with a hit. Of some 79,000 tested, about 15% had one in any assay. Activity calls are given as the source filed them. No stated cut-off is given here; in the data, active means growth inhibition above about 70%; inactive means the rest.

Test: NCI Yeast Anticancer Drug Screen. Data for the rad50 strain (AID 155);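 further: 0% = growth of vehicle-only cultures of the same strain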
Conditions: S. cerevisiae rad50 strain growth inhibition; at 50.0 µM; hits give high values
Method in brief: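 A DNA repair-deficient yeast mutant serves as the test organism; compound-induced growth inhibition is calculated against vehicle-treated cells.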

| Compound | growth inhibition |
| --- | --- |
| C[C@@]12CC/C(=N\OCC(=O)O)C=C1CC[C@H]1C2CC[C@]2(C)C1CC[C@H]2O (some centres not stated) | -9.4% (inactive) |
| NC(N)=NN(N=O)C1CCCCC1 | 4.35% (inactive) |
| S=C([SH2+])[SH2+].S=C([SH2+])[SH2+].[Pt+2].c1ccc(C[P+](c2ccccc2)(c2ccccc2)c2ccccc2)cc1 | 44.7% (inactive) |
| O=C1OC[C@@H]2Cc3c([nH]c4ccccc34)[C@@H](c3cc(O)c(O)c(O)c3)N12 | 12.1% (inactive) |
| COC(=O)CCSP(=S)(Oc1ccccc1)Oc1ccccc1 | -0.2% (inactive) |
| CC(C)CCCC(C)C1CCC2C3CC=C4CC([Se][As](C)C)CCC4(C)C3CCC12C (configuration not stated) | 11.1% (inactive) |
| Oc1ccccc1/C=N/C(O)C(Cl)(Cl)Cl (configuration not stated) | 30.2% (inactive) |
| CCOC(=O)COc1cc(Cl)c(S(=O)(=O)F)cc1Cl | 98.8% (active) |
| CCCCC(CC)COP(OCC(CC)CCCC)OCC(CC)CCCC (configuration not stated) | 22.1% (inactive) |
| CCC(=O)[O-].CCC(=O)[O-].N.N.N.N.[Co+3].[O-][Cl+3]([O-])([O-])[O-] | -9.55% (inactive) |
| CCC1(CCNC(=O)CCl)C(=O)NC(=O)NC1=O | 3.05% (inactive) |
| COc1ccc(CC(C)=O)cc1OC | -10.9% (inactive) |
| CS(=O)(=O)C(Cl)Cl | -1.5% (inactive) |
| O=[N+]([O-])c1cc(Br)c(O)c(Br)c1 | 12.2% (inactive) |
| O=S(=O)(F)c1cccc(Cl)c1C[P+](c1ccccc1)(c1ccccc1)c1ccccc1 | 25.5% (inactive) |
| CC(C(=O)c1ccccc1)N(C)Cc1ccccc1 (configuration not stated) | -27.4% (inactive) |
| CN1C(=O)C(=CN(C)c2ccccc2)C(=O)N(C)C1=O | 13.2% (inactive) |
| NC1(C(=O)O)CCCC1 | -21.1% (inactive) |
| Cc1nccc2c1[nH]c1ccccc12 | 6.5% (inactive) |
| CC(C)(C)NCC(COc1ccc([N+](=O)[O-])cc1)OP(c1ccccc1)c1ccccc1 (configuration not stated) | 15.7% (inactive) |
| O/N=C(/C(=N/O)c1ccccc1)c1ccccc1.O/N=C(/C(=N/O)c1ccccc1)c1ccccc1.[Ni] | -10.2% (inactive) |
| NC(N)=N/N=C1\C(=O)N(c2cccc([N+](=O)[O-])c2)C(=O)C1C(=O)Nc1cccc([N+](=O)[O-])c1 (configuration not stated) | -17.9% (inactive) |
| CC(=O)CCNC1(c2ccccc2)CCCCC1 | 3.6% (inactive) |

Test: NCI Yeast Anticancer Drug Screen. Data for the mec2-1 strain (AID 157)
Conditions: S. cerevisiae mec2-1 strain, at 50.0 µM, hits give high values
Method in brief: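 Growth inhibition is read against vehicle-treated controls after compound exposure of the mec2-1 yeast strain, which is defective in DNA damage repair or cell cycle control.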

| Compound | growth inhibition |
| --- | --- |
| CC(C)CC(C)OC(=O)Cc1ccccc1 (configuration not stated) | 14.5% (inactive) |
| CNC(=O)Oc1ccc(Br)cc1Br | -0.95% (inactive) |
| Fc1ccccc1N=C=S | -12% (inactive) |
| Cc1cc(C)c(C(=O)O)c(C)c1.[Hg] | 99.8% (active) |
| COc1ccccc1P(=S)(c1ccccc1)c1ccccc1 | 24.3% (inactive) |
| CC1CN1C1=C(Br)C(=O)C(N2CC2C)=C(Br)C1=O (configuration not stated) | 23.1% (inactive) |
| Nc1ccc2c(c1)[O][Sn]([c]1ccccc1)([c]1ccccc1)[O]C2=O | 89.5% (active) |
| CCOC(=O)CNCCC1(CC)C(=O)NC(=O)NC1=O | -8.2% (inactive) |
| [N-]=[N+]=CC(=O)c1ccc(Cl)cc1 | 28.4% (inactive) |
| C[C@@H]1C[C@@H]2c3cccc4c3c(cn4CO)C[C@H]2N(C)C1 | -24.6% (inactive) |
| O=[N+]([O-])c1ccc(O)c(C=NCCN=Cc2cc([N+](=O)[O-])ccc2O)c1.[Ni+2] | 5.8% (inactive) |
| CC(C)OP(=O)(OCCCO)C(Cl)Cl (configuration not stated) | 17.1% (inactive) |
| C1CC[N-]CC1.CN(C)P(=O)(N(C)C)N(C)C.OO.OO.[O]=[Mo] | -16% (inactive) |
| CCC1(CC)C(=O)NC(=O)[N]([Sn]([CH3])([CH3])[N]2C(=O)NC(=O)C(CC)(CC)C2=O)C1=O | -3.7% (inactive) |
| Cl.[O-]c1cccc2cccnc12.[O-]c1cccc2cccnc12.[O-]c1cccc2cccnc12.[O-]c1cccc2cccnc12.[Ti+4] | 92.8% (active) |
| CC(Cc1ccc2c(c1)OCO2)NCC(O)c1ccc(O)c(O)c1 (configuration not stated) | -20.2% (inactive) |
| C[C@@]12CC/C(=N\OCC(=O)O)C=C1CC[C@H]1C2CC[C@]2(C)C1CC[C@H]2O (some centres not stated) | -2.55% (inactive) |
| NC(N)=NN(N=O)C1CCCCC1 | 5.05% (inactive) |
| S=C([SH2+])[SH2+].S=C([SH2+])[SH2+].[Pt+2].c1ccc(C[P+](c2ccccc2)(c2ccccc2)c2ccccc2)cc1 | 3.45% (inactive) |
| O=C1OC[C@@H]2Cc3c([nH]c4ccccc34)[C@@H](c3cc(O)c(O)c(O)c3)N12 | -1.2% (inactive) |

| Compound | growth inhibition |
| --- | --- |
| COC(=O)CCSP(=S)(Oc1ccccc1)Oc1ccccc1 | 7.85% (inactive) |
| CC(C)CCCC(C)C1CCC2C3CC=C4CC([Se][As](C)C)CCC4(C)C3CCC12C (configuration not stated) | -0.1% (inactive) |
| Oc1ccccc1/C=N/C(O)C(Cl)(Cl)Cl (configuration not stated) | 31.6% (inactive) |
| CCOC(=O)COc1cc(Cl)c(S(=O)(=O)F)cc1Cl | 92.3% (active) |
| CCCCC(CC)COP(OCC(CC)CCCC)OCC(CC)CCCC (configuration not stated) | -14.4% (inactive) |
| CCC(=O)[O-].CCC(=O)[O-].N.N.N.N.[Co+3].[O-][Cl+3]([O-])([O-])[O-] | -1.6% (inactive) |
| CCC1(CCNC(=O)CCl)C(=O)NC(=O)NC1=O | -4.5% (inactive) |
| COc1ccc(CC(C)=O)cc1OC | 6.8% (inactive) |
| CS(=O)(=O)C(Cl)Cl | -4.75% (inactive) |
| O=[N+]([O-])c1cc(Br)c(O)c(Br)c1 | 18.8% (inactive) |
| O=S(=O)(F)c1cccc(Cl)c1C[P+](c1ccccc1)(c1ccccc1)c1ccccc1 | 3% (inactive) |
| CC(C(=O)c1ccccc1)N(C)Cc1ccccc1 (configuration not stated) | -2.05% (inactive) |
| CN1C(=O)C(=CN(C)c2ccccc2)C(=O)N(C)C1=O | 8.4% (inactive) |
| NC1(C(=O)O)CCCC1 | -21.9% (inactive) |
| Cc1nccc2c1[nH]c1ccccc12 | 5.7% (inactive) |
| CC(C)(C)NCC(COc1ccc([N+](=O)[O-])cc1)OP(c1ccccc1)c1ccccc1 (configuration not stated) | 6.25% (inactive) |
| O/N=C(/C(=N/O)c1ccccc1)c1ccccc1.O/N=C(/C(=N/O)c1ccccc1)c1ccccc1.[Ni] | -6.5% (inactive) |
| NC(N)=N/N=C1\C(=O)N(c2cccc([N+](=O)[O-])c2)C(=O)C1C(=O)Nc1cccc([N+](=O)[O-])c1 (configuration not stated) | -22.4% (inactive) |
| CC(=O)CCNC1(c2ccccc2)CCCCC1 | 2.95% (inactive) |
